According to PubChem BioAssay (NCATS):
Records with an inconclusive call do not appear. Calls of active or inactive are those of the source. The call rests on the fitted dose curve; in most records, active means well fitted curve in the direction sought with a large enough effect; inconclusive means small, poorly fitted or top-dose-only effect, or another doubt; inactive means no such curve, though single readings can be large; an effect the other way counts as inactive or inconclusive.

Assays:
HaCat [1] = test: Cytotoxic Profiling of Annotated Libraries Using Quantitative High-Throughput Screening (AID 1296008); details: Five cell lines viability, CellTiter-Glo ATP luminescence, 48-72 h; max response: active compounds read low; further: nearly all actives have a fitted effect of over 60% in size
Method in brief: (§1)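 Cytotoxicity was measured as CellTiter-Glo ATP luminescence, read after 10 min at room temperature. Compound treatment of the cells lasted 48 or 72 hr at 37 degrees Celsius in a qHTS format.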

KB-3-1 = test: as above; details: Five cell lines viability, CellTiter-Glo ATP luminescence, 48-72 h; max response: active compounds read low
Method in brief: as §1

NIH3T3 [2] = test: as above; details: Five cell lines viability, CellTiter-Glo ATP luminescence, 48-72 h; max response: active compounds read low
Method in brief: as §1

HACAT [3] = test: qHTS assay to identify novel small-molecules to repurpose for Merkel cell carcinoma treatment (AID 1296009); details: MCC and control cell lines, CellTiter-Glo viability, 72 h; at 44.8 µM (top of the series) unless noted; further: nearly all actives have a fitted effect of over 60% in size
Method in brief: (§2)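 72 hr, 37 degree celsius; NPC 8-pt / MIPE 11-pt dose response; compound pinned in DMSO; CellTiter-Glo, 10 min RT, luminescence; normalized to no-cell and DMSO controls.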

MCC-13 = test: as above; details: MCC and control cell lines, CellTiter-Glo viability, 72 h; series mostly up to 46 µM
Method in brief: as §2

MCC-26 = test: as above; details: MCC and control cell lines, CellTiter-Glo viability, 72 h; series mostly up to 46 µM
Method in brief: as §2

MKL-1 = test: as above; details: MCC and control cell lines, CellTiter-Glo viability, 72 h; series mostly up to 46 µM
Method in brief: as §2

MKL-2 = test: as above; details: MCC and control cell lines, CellTiter-Glo viability, 72 h; series mostly up to 46 µM
Method in brief: as §2

UISO = test: as above; details: MCC and control cell lines, CellTiter-Glo viability, 72 h; series mostly up to 46 µM
Method in brief: as §2

WaGa = test: as above; details: MCC and control cell lines, CellTiter-Glo viability, 72 h; series mostly up to 46 µM
Method in brief: as §2

C33A = test: Primary qHTS to identify gynecologic anti-cancer compounds using libraries of approved drugs and bioactive compounds (AID 1345084); details: Gynecologic cancer cell panel viability, ATPlite luminescence, 48 h; series mostly up to 57.5 µM; further: nearly all actives have a fitted effect of over 55% in size
Method in brief: (§3)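 Five-point cytotoxicity, 48 h drug exposure at 37 C, 5% CO2, on cells seeded 16 h beforehand. ATP content read by ATPlite luminescence.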

CAOV3 = test: as above; details: Gynecologic cancer cell panel viability, ATPlite luminescence, 48 h; series mostly up to 57.5 µM
Method in brief: as §3

CASKI = test: as above; details: Gynecologic cancer cell panel viability, ATPlite luminescence, 48 h; series mostly up to 57.5 µM
Method in brief: as §3

Es-2 = test: as above; details: Gynecologic cancer cell panel viability, ATPlite luminescence, 48 h; series mostly up to 57.5 µM
Method in brief: as §3

HeLa = test: as above; details: Gynecologic cancer cell panel viability, ATPlite luminescence, 48 h; series mostly up to 57.5 µM
Method in brief: as §3

Hek293T [4] = test: as above; details: Gynecologic cancer cell panel viability, ATPlite luminescence, 48 h, control line for the selectivity index; series mostly up to 57.5 µM
Method in brief: as §3

JEG-3 = test: as above; details: Gynecologic cancer cell panel viability, ATPlite luminescence, 48 h; series mostly up to 57.5 µM
Method in brief: as §3

OV90 = test: as above; details: Gynecologic cancer cell panel viability, ATPlite luminescence, 48 h; series mostly up to 57.5 µM
Method in brief: as §3

HEK293T [5] = test: qHTS assay to identify novel small-molecules to repurpose for Merkel cell carcinoma treatment (AID 1296009); details: MCC and control cell lines, CellTiter-Glo viability, 72 h; at 44.8 µM (top of the series) unless noted; further: nearly all actives have a fitted effect of over 60% in size
Method in brief: as §2

NIH3T3 [6] = test: as above; details: MCC and control cell lines, CellTiter-Glo viability, 72 h; at 44.8 µM (top of the series) unless noted
Method in brief: as §2
On the % scale 0 is the no-effect control and ±100 the full control effect.

CCN1CCN(C(=O)N[C@@H](C(=O)N[C@@H]2C(=O)N3[C@@H]2SC(C)(C)[C@H]3C(=O)O)c2ccccc2)C(=O)C1=O
inactive: outcome (HaCat [1]) | max response (KB-3-1) -9.16% | max response (NIH3T3 [2]) 2.03% | outcome (HACAT [3]) | Potency (MCC-13) | Potency (MCC-26) | Potency (MKL-1) | Potency (MKL-2) | Potency (UISO) | Potency (WaGa) | Potency (C33A) | Potency (CAOV3) | Potency (CASKI) | Potency (Es-2) | Potency (HeLa) | Potency (Hek293T [4]) | Potency (JEG-3) | Potency (OV90)

CC(=O)OCC(=O)[C@@]1(O)[C@H](OC(C)=O)C[C@H]2[C@@H]3CCC4=CC(=O)C=C[C@]4(C)[C@@]3(F)[C@@H](O)C[C@@]21C
inactive: outcome (HaCat [1]) | max response (KB-3-1) 1.08% | outcome (NIH3T3 [2]) | outcome (HACAT [3]) | outcome (HEK293T [5]) | Potency (MCC-13) | Potency (MCC-26) | Potency (MKL-1) | Potency (MKL-2) | outcome (NIH3T3 [6]) | Potency (UISO) | Potency (WaGa) | Potency (C33A) | Potency (CAOV3) | Potency (CASKI) | Potency (Es-2) | Potency (HeLa) | Potency (Hek293T [4]) | Potency (JEG-3) | Potency (OV90)

COc1cc(C=O)ccc1O
inactive: outcome (HaCat [1]) | max response (KB-3-1) -6.73% | max response (NIH3T3 [2]) -0.279% | outcome (HACAT [3]) | Potency (MCC-13) | Potency (MCC-26) | Potency (MKL-1) | Potency (MKL-2) | Potency (UISO) | Potency (WaGa) | Potency (C33A) | Potency (CAOV3) | Potency (CASKI) | Potency (Es-2) | Potency (HeLa) | Potency (Hek293T [4]) | Potency (JEG-3) | Potency (OV90)

COc1ccccc1N1CCN(CCN2C(=O)CC3(CCCC3)CC2=O)CC1
inactive: outcome (HaCat [1]) | max response (KB-3-1) 1.39% | outcome (NIH3T3 [2]) | outcome (HACAT [3]) | outcome (HEK293T [5]) | outcome (NIH3T3 [6]) | Potency (C33A) | Potency (CAOV3) | Potency (CASKI) | Potency (Es-2) | Potency (HeLa) | Potency (Hek293T [4]) | Potency (JEG-3) | Potency (OV90)

CN1CCC(=C2c3ccccc3CCc3cccnc32)CC1
inactive: outcome (HaCat [1]) | max response (KB-3-1) -10.8% | outcome (NIH3T3 [2]) | outcome (HACAT [3]) | Potency (MCC-13) | Potency (MCC-26) | Potency (MKL-1) | Potency (MKL-2) | outcome (NIH3T3 [6]) | Potency (UISO) | Potency (WaGa) | Potency (C33A) | Potency (CAOV3) | Potency (CASKI) | Potency (Es-2) | Potency (HeLa) | Potency (Hek293T [4]) | Potency (JEG-3) | Potency (OV90)

CC(C)(C)c1nnc(NS(=O)(=O)c2ccccc2)s1
inactive: outcome (HaCat [1]) | max response (KB-3-1) 3.82% | max response (NIH3T3 [2]) 1.08% | outcome (HACAT [3]) | outcome (HEK293T [5]) | Potency (MCC-13) | Potency (MCC-26) | Potency (MKL-1) | Potency (MKL-2) | Potency (UISO) | Potency (WaGa) | Potency (C33A) | Potency (CAOV3) | Potency (CASKI) | Potency (Es-2) | Potency (HeLa) | Potency (Hek293T [4]) | Potency (JEG-3) | Potency (OV90)

CO[C@@]1(NC(=O)CSC[C@@H](N)C(=O)O)C(=O)N2C(C(=O)O)=C(CSc3nnnn3C)CS[C@@H]21
inactive: outcome (HaCat [1]) | max response (KB-3-1) -3.72% | max response (NIH3T3 [2]) -3.38% | outcome (HACAT [3]) | outcome (HEK293T [5]) | Potency (MCC-13) | Potency (MCC-26) | Potency (MKL-1) | Potency (MKL-2) | Potency (UISO) | Potency (WaGa) | Potency (C33A) | Potency (CAOV3) | Potency (CASKI) | Potency (Es-2) | Potency (HeLa) | Potency (Hek293T [4]) | Potency (JEG-3) | Potency (OV90)
